Measured values published in ChEMBL document CHEMBL1157539, “Thousands of chemical starting points for antimalarial lead identification” (Nature, 2010).
The full ranking holds about 13,000 compounds; the median of “IFI” is about 4, and the highest 2% start at about 17. Many of the other results were omitted from the sample, so the highest values are more common in it than they were.

Assay: GSK_TCMDC: Inhibition Frequency Index (IFI). The number of non-kinase HTS assays where a compound showed > 50 % inhibition, expressed as a percentage of the number of such assays in which the compound was tested
Format: functional

Row | Compound | IFI [%]
1 | CN(Cc1cccc(F)c1)C1CCN(c2cc(NC(=O)c3ccc(F)cc3)ccn2)CC1 | 0
2 | Clc1ccc(Nc2nc3ccc(Cl)cc3nc2Nc2ccc(Cl)cc2)cc1 | 10.1
3 | CC(C)Cn1cc(C2CCN(CCN3CCC(CNC(=O)c4ccc(-c5ccc(C(F)(F)F)cc5)cc4)CC3)CC2)c2ccccc21 | 9.17
4 | Fc1ccc2[nH]c(-c3cccc(-c4cccc(CN5CCN(c6ccncc6)CC5)c4)c3)nc2c1 | 13.6
5 | NOCCCCOc1ccc(Cl)cc1 | 0
6 | Cc1c(-c2cccc(C(C)(C)NCCCN3CCCCC3)c2)cnc(N)c1C | 0.74
7 | O=C(/C=C/c1ccc(Cl)c(Cl)c1)N1CCN(C(=O)Nc2ccc(C(F)(F)F)cc2)CC1 | 22.1
8 | Cc1ccc(CNC(=O)[C@H](CCCN)Nc2cc(C)nc(NCC3CCCCC3)n2)cc1 | 4.88
9 | C=CCn1ccc2c3c(N)nc(N)nc3ccc21 | 6.4
10 | COc1ccc(CON2C(=N)N=C(N)NC2(C)C)cc1OC | 1.47
11 | CC(=O)Nc1ccc(Cl)c(Cl)c1 | 0
12 | C[C@H](Cc1ccc(C[C@@H](C)NCC(O)c2cc(Cl)c(N)c(Cl)c2)cc1)NCC(O)c1cc(Cl)c(N)c(Cl)c1 (some centres undefined) | 9.35
13 | CC1(C)N=C(N)N=C(N)N1OCCCCON1C(N)=NC(N)=NC1(C)C | 1.44
14 | COc1ccc(-c2cc(C(=O)N[C@@H](CC3CCCCC3)C(=O)NCCN3CCCC3)ccc2O)cc1 | 3.45
15 | Cc1cccc2nc(-c3ccc(-c4ccc(CNCc5ccc(CN)cc5)cc4)s3)[nH]c12 | 11.9
16 | Cc1cc(N[C@@H](Cc2ccccc2)C(=O)NCc2cccc(F)c2)nc(NCCCOC(C)C)n1 | 18.2
17 | COc1cc2ccccc2c(CNCCCCCCNCc2c(OC)c(OC)cc3ccccc23)c1OC | 12.1
18 | COc1cc2cc(C(=O)Nc3ccccc3)c(N)nc2cc1OC | 1.28
19 | O=C(NCCCCN1CCC(c2ccc3c(c2OCCN2CCCC2=O)CCCC3)CC1)c1ccc(-c2ccc(C(F)(F)F)cc2)cc1 | 9.65
20 | CN(C)c1ccc(CN2CCC(NC(=O)c3ccc(-c4cccc(Cl)c4)s3)CC2)cc1 | 17.9

Row | Compound | IFI [%]
21 | NC(=O)CCC(NC(=O)CNC(=O)Nc1cccc(C(F)(F)F)c1)C(=O)O (centres undefined) | 19.9
22 | O=C(NC1CCN(CCCc2ccccc2)CC1)c1ccc(-c2cccc(C(F)(F)F)c2)s1 | 17.2
23 | COc1ccc(-c2cncc3ccc(C(=O)NCc4ccncc4)nc23)cc1 | 6.45
24 | COc1ccccc1C1CCN(C2CCC(NC(=O)/C=C/c3cc(F)cc(C(F)(F)F)c3)CC2)CC1 (centres undefined) | 11.5
25 | COc1ccc2nc(C)cc(N/N=C/c3cccc([N+](=O)[O-])c3)c2c1 | 1.42
26 | CN1CCC(N2CCN(Cc3cccc(-c4ccc(-c5nc6cc(C(F)(F)F)ccc6[nH]5)cc4)c3)CC2)CC1 | 9.72
27 | COc1ccccc1C1CCN(C2CCC(NC(=O)c3cc4ccccc4[nH]3)CC2)CC1 (centres undefined) | 16.4
28 | Cc1[nH]c(C)c(-c2ccc(-c3ccc(Cl)cc3)nc2)c(=O)c1Cl | 0.92
29 | O=C(Nc1ccc([N+](=O)[O-])cc1)Nc1cc(C(F)(F)F)ccc1F | 8.62
30 | COc1cc(NCCCNCC2c3ccccc3Oc3ccccc32)nc2ccccc12 | 20.8
31 | CCCCNc1cc(C)nc(NCc2ccccc2)n1 | 9.72
32 | Cc1ccc2c(=NN=Cc3cccc(F)c3)cc(C)[nH]c2c1 | 5.15
33 | O=C(Nc1cccc(Cl)c1)c1cnc(N2CCN(c3ccncc3)CC2)c(Cl)c1 | 16.7
34 | Oc1ccc(-c2cc(COc3ccccc3C(F)(F)F)c(C3=CCNCC3)cc2COc2ccccc2C(F)(F)F)cc1 | 17.3
35 | CN(c1ccccc1)S(=O)(=O)c1cccc(NC(=O)c2ccc(-n3ccnc3)c([N+](=O)[O-])c2)c1 | 17.2
36 | Cc1nc(Nc2ccc(F)cc2)nc(N2CCc3cc(O)ccc3C2C)c1C (centres undefined) | 8.63
37 | CC1(CCc2ccccc2)N=C(N)N(Cc2ccccc2)C(=O)C1c1ccc(Cl)c(Cl)c1 (centres undefined) | 19.2
38 | CC(C)Oc1cc2c(cc1NS(=O)(=O)c1ccc(-c3ccc(Cl)cc3)cc1)CCN(C)CC2 | 12.4
39 | O=S(=O)(c1ccccc1)n1ccc2cc(Nc3ncnc4cc(C#C[C@H]5CCCN5)sc34)ccc21 | 8.57
40 | N#Cc1cc(C(=O)c2cc(Br)ccc2O)cn(C2CCCCC2)c1=O | 2.78

Row | Compound | IFI [%]
41 | COc1ccc(CNC2Cc3ccccc3C2)cc1-c1ccc(S(=O)(=O)NCc2ccccc2)s1 | 12.3
42 | O=C(N[C@H]1CCN(CCc2ccc(O[C@H]3CCNC3)c(F)c2)C1)c1ccc(Cl)c(Cl)c1 | 6
43 | Cc1cc(N[C@@H](CC(C)C)C(=O)NCCc2ccccc2)nc(NCC2CCCCC2)n1 | 16.3
44 | COc1cc(CNCCCCCCNCc2cc(OC)c(OC)c3ccccc23)c2ccccc2c1OC | 7.41
45 | Oc1c(CN2CCC(Cc3ccccc3)CC2)cc(Cl)c2cccnc12 | 18.8
46 | CC(C)(C)c1ccc(CN2CCC(NC(=O)c3ccc(-c4cccc(C(F)(F)F)c4)s3)CC2)cc1 | 13
47 | Cc1[nH]c(C)c(-c2ccc(CCc3ccc(N)cc3)cc2)c(=O)c1Cl | 1.89
48 | Cc1ccccc1Cc1cccc(/N=C(\N)Nc2ccc(Cl)cc2)n1 | 31.2
49 | NC1=NC2(CCCCC2)N(OCCCCCCCCNc2nc(N)nc(N)n2)C(N)=N1 | 1.44
50 | Cc1cc(N[C@@H](Cc2ccccc2)C(=O)NCc2cccc(F)c2)nc(NCCc2ccccc2)n1 | 9.3
51 | CC(=O)Nc1ccc(C(=O)Nc2cccc(-c3cccc(-c4nc5cc(C(F)(F)F)ccc5[nH]4)c3)c2)cn1 | 3.7
52 | C#Cc1cccc(NC(=O)[C@H](CC2CCCCC2)Nc2ccc(C#N)c3ccccc23)c1 | 3.77
53 | O=c1cc(NCCCNCc2cn(S(=O)(=O)c3ccccc3)c3ccccc23)[nH]c2ccccc12 | 5.88
54 | CCOc1cc2ncnc(Nc3ccc(OCc4c(F)cccc4F)c(OC)c3)c2cc1OCC | 0
55 | CC(C)CCN1CCC(Oc2ccc(NC(=O)c3cccs3)cc2Cl)CC1 | 8.06
56 | Cc1cnc(Nc2cccc(CCN3CCOCC3)c2)nc1NC(C)C | 17.2
57 | O=C(NC1CCC(N2CCC(O)(c3ccc(F)cc3)CC2)CC1)c1cc2ccccc2[nH]1 (centres undefined) | 1.54
58 | CCCCN1CCN(c2cc(NS(=O)(=O)c3cccc(C(=O)Nc4ccc(C(F)(F)F)cc4)c3)ccc2OC)CC1 | 3.55
59 | CN(C)c1c(CNCCCCCCNCc2ccc3ccccc3c2N(C)C)ccc2ccccc12 | 15.7
